Results taken from PubChem BioAssay (NCI).
About 83,000 compounds went through this panel and 20% of them were active in at least one assay; those are over-represented in the sample as a whole.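 Values shown are percent growth following 48 h exposure of cells in 96-well plates to a single concentration of compound; below 10 was considered active.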 Values without a mark were called inactive. The source made the active and inactive calls.

Legend:
Assay in all cases: NCI-60 one-dose screen, 48 h (100 = growth as untreated, 0 = no growth, -100 = all killed)
Details in all cases: 10 µM unless noted
[1] = system: HCT-15 colon
[2] = system: HT29 colon
[3] = system: SNB-75 CNS
[4] = system: SNB-19 CNS
[5] = system: U251 CNS
[6] = system: PC-3 prostate
[7] = system: SK-MEL-5 melanoma
[8] = system: UACC-62 melanoma
[9] = system: LOX IMVI melanoma
[10] = system: SK-MEL-28 melanoma

Row | Compound | growth [1] | growth [2] | growth [3] | growth [4] | growth [5] | growth [6] | growth [7] | growth [8] | growth [9] | growth [10]
1 | COc1cc2oc(-c3ccc(O)cc3)cc(=O)c2c(O)c1I | 100% | 107% | 99% | 95.9% | 97% | 97.5% | 101% | 102% | 107% | 108%
2 | O=C(c1cnn2c1NC(c1ccc(F)cc1)C2)N1CCCCC1 (stereo not given) | 102% | 103% | 84.8% | 100% | 97.1% | 96.9% | 97.8% | 101% | 103% | 103%
3 | COc1cc(/C=C/C(=O)CC(=O)/C=C/c2cc(Br)c(OC)c(OC)c2)cc(Br)c1OC | 109% | 103% | 93.7% | 99.8% | 105% | 105% | 108% | 101% | 97.8% | 106%
4 | Cc1ccccc1-n1nnc(C(=O)Nc2ccc(-c3ccccc3)cn2)c1C | 39.8% [50 µM] | 28.1% [50 µM] | 83.6% [50 µM] | 62.6% [50 µM] | 64.9% [50 µM] | 40.5% [50 µM] | -41.8% [50 µM] (active) | 45.6% [50 µM] | 48.1% [50 µM] | 56.8% [50 µM]
5 | C=C[C@H]1C[C@@H]2C[C@@H]3[C@H]4C/C=C\C(=O)NCCCC5NC(=O)C(=C(O)/C=C/[C@@H]4CC(=O)[C@H]3[C@@H]2[C@H]1C)C5=O (stereo not given in full) | -76.2% (active) | -76% (active) | -85.4% (active) | -74% (active) | -96.4% (active) | -82.5% (active) | -95.3% (active) | -75.8% (active) | -47.2% (active) | -78% (active)
6 | COc1ccc(C2=NOC(CC(=O)N(CCO)CCO)C2)cc1OC1CCCC1 (stereo not given) | 98.6% | 110% | 86.5% | 97% | 97.5% | 95.5% | 94.1% | 100% | 103% | 119%
7 | Cc1ccc(N(CSc2ccc(Cl)cc2)CSc2ccc(Cl)cc2)cc1 | 67.2% | 74.7% | 106% | 78.6% | 47.8% | 10.8% | 65.5% | 60% | -10.1% (active) | 102%
8 | Cn1cc(C(=O)NCCC(=N)N)cc1NC(=O)CN=C(N)N | 111% | 107% | 88.9% | 101% | 98% | 92.5% | 101% | 98% | 97.5% | 92.6%
9 | CC(C)N1CCN(c2ccc(OC[C@H]3CO[C@](Cn4cncn4)(c4ccc(Cl)cc4Cl)O3)cc2)CC1 | 62.3% | 21.5% | 89.7% | 97.7% | 73.8% | 73.9% | 47.9% | 71.6% | 86.5% | 63.2%
10 | COc1cc(/C=C/C(=O)C(=Cc2ccc(F)c(F)c2)C(=O)/C=C/c2ccc(O)c(OC)c2)ccc1O | 26% | -31.4% (active) | 38.3% | 63.1% | 18.8% | 30.7% | 40.9% | 32.3% | -82.5% (active) | 36%
11 | O=C(Nc1nc2ccccc2[nH]1)C(=O)Nc1nc2ccccc2[nH]1 | 86.2% | 107% | 93.4% | 101% | 96.5% | 85.7% | 99.2% | 97.5% | 93.5% | 107%
12 | CCN(CC)CCCNc1ccc(C)c2sc3ccccc3c(=O)c12 | -13.3% (active) | -24.2% (active) | 47.1% | 46.7% | 15.4% | 22.7% | -99.4% (active) | -49.2% (active) | -93.4% (active) | -80% (active)
13 | c1ccc(-c2n(Cc3ccc4ccccc4n3)c3ccccc3[n+]2Cc2ccc3ccccc3n2)cc1 | 47.9% | 0.506% (active) | -21.5% (active) | 10.6% | 12.1% | 5.27% (active) | -95.9% (active) | -45% (active) | -75.8% (active) | -4.75% (active)
14 | COC(=O)c1c2c(c(C)[n+]([O-])c1C)C(=O)C(NCc1ccc(O)cc1)=CC2=O | -43.4% (active) | 3.68% (active) | -29.5% (active) | -28.5% (active) | -0.0674% (active) | 7.51% (active) | -99.7% (active) | -73.8% (active) | -89.6% (active) | -3.61% (active)
15 | COc1cccc2c(=O)c3c(sc12)c(NCCN(C)C)nc1ccccc13 | 16.5% | 3.18% (active) | -5.46% (active) | 36.6% | -28.1% (active) | 23% | 32.9% | 57% | -2.57% (active) | 43.9%
16 | COc1cccc(C2C3=C(COC3=O)N(CCO)c3cc4c(cc32)CCC4)c1 (stereo not given) | 2.3% (active) | -28.2% (active) | -19.2% (active) | 11.3% | 2.42% (active) | 23.5% | -16.2% (active) | 8.14% (active) | 14.8% | 46.8%
17 | COc1ccc(/C=N/OCC(O)CNCc2ccccc2)cc1OC1CCCC1 (stereo not given) | 102% | 104% | 77.9% | 95.2% | 99.6% | 86.7% | 93.3% | 98.3% | 91.4% | 109%
18 | Nc1nc(-c2ccnc(Cl)c2)nn1-c1nc2ccccc2s1 | 101% | 112% | 103% | 98.9% | 107% | 102% | 106% | 97% | 102% | 104%
19 | CN([N-]C(=O)CC(=O)[N-]N(C)C(=S)c1ccccc1)C(=S)c1ccccc1.[Cu+2] | 2.52% (active) | -77.8% (active) | -96.8% (active) | -96.1% (active) | -99% (active) | -53% (active) | -94.6% (active) | -92.4% (active) | -93.1% (active) | -94.7% (active)
20 | COc1ccc(-c2[nH]ncc2Nc2cc(OC)c(OC)c(OC)c2)cc1 | 32.2% | 26.2% | 44.6% | 34.6% | 31.1% | 33.6% | -11.3% (active) | 27.4% | 46.1% | 67.2%
21 | O=C(NCc1ccco1)C1CCN(S(=O)(=O)c2ccc(Cl)cc2)CC1 | 70.6% | 83.2% | 72.2% | 84.3% | 83% | -43.6% (active) | 75.7% | 69.8% | 77.1% | 85.5%
